Laboratory results taken from article PMC11006913.
Changes are numbered by the printed parent chain.

Columns and labels:
Experiment in all cases: PBM; 200 nM protein, PBS
Settings in all cases: dsDNA, one strand shown
[1] = target: T1, SIX6 (Homo sapiens, UniProt O95475 114-200, L167I)
T1 sequence: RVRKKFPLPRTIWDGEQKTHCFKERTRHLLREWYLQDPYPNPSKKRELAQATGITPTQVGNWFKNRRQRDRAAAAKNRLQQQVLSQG

[2] = target: T2, SIX6 (Homo sapiens, UniProt O95475 114-200, L143V)
T2 sequence: T1 sequence with L30V, I54L

[3] = target: T3, SIX6 (Homo sapiens, UniProt O95475 114-200, H141N)
T3 sequence: T1 sequence with H28N, I54L

[4] = target: T4, SIX6 (Homo sapiens, UniProt O95475 114-200, T165P)
T4 sequence: T1 sequence with T52P, I54L

[5] = target: T5, SIX6 (Homo sapiens, UniProt O95475 114-200, L167M)
T5 sequence: T1 sequence with I54M

[6] = target: T6, SIX6 (Homo sapiens, UniProt O95475 114-200, L143M)
T6 sequence: T1 sequence with L30M, I54L

[7] = target: T7, SIX6 (Homo sapiens, UniProt O95475 114-200, L143I)
T7 sequence: T1 sequence with L30I, I54L

[8] = target: T8, SIX6 (Homo sapiens, UniProt O95475 114-200, T165G)
T8 sequence: T1 sequence with T52G, I54L

[9] = target: T9, SIX6 (Homo sapiens, UniProt O95475 114-200, T139Q)
T9 sequence: T1 sequence with T26Q, I54L

[10] = target: T10, SIX6 (Homo sapiens, UniProt O95475 114-200, T165A)
T10 sequence: T1 sequence with T52A, I54L

[11] = target: T11, SIX6 (Homo sapiens, UniProt O95475 114-200, L167V)
T11 sequence: T1 sequence with I54V

[12] = target: T12, SIX6 (Homo sapiens, UniProt O95475 114-200)
T12 sequence: T1 sequence with I54L

[13] = target: T13, SIX6 (Homo sapiens, UniProt O95475 114-200, T165I)
T13 sequence: T1 sequence with T52I, I54L

Sequence	binding signal [1]	binding signal [2]	binding signal [3]	binding signal [4]	binding signal [5]	binding signal [6]	binding signal [7]	binding signal [8]	binding signal [9]	binding signal [10]	binding signal [11]	binding signal [12]	binding signal [13]
CGGTATCA	11.3 upbm affinity estimate (log intensity, higher = more binding, comparable within an allelic series)	10.3 upbm affinity estimate (log intensity, higher = more binding, comparable within an allelic series)	11.3 upbm affinity estimate (log intensity, higher = more binding, comparable within an allelic series)	9.64 upbm affinity estimate (log intensity, higher = more binding, comparable within an allelic series)	10.6 upbm affinity estimate (log intensity, higher = more binding, comparable within an allelic series)	11 upbm affinity estimate (log intensity, higher = more binding, comparable within an allelic series)	10.4 upbm affinity estimate (log intensity, higher = more binding, comparable within an allelic series)	11.5 upbm affinity estimate (log intensity, higher = more binding, comparable within an allelic series)	11.4 upbm affinity estimate (log intensity, higher = more binding, comparable within an allelic series)	11.3 upbm affinity estimate (log intensity, higher = more binding, comparable within an allelic series)	11 upbm affinity estimate (log intensity, higher = more binding, comparable within an allelic series)	11.1 upbm affinity estimate (log intensity, higher = more binding, comparable within an allelic series)	11 upbm affinity estimate (log intensity, higher = more binding, comparable within an allelic series)
GTATCAGA	11.1 upbm affinity estimate (log intensity, higher = more binding, comparable within an allelic series)	10.3 upbm affinity estimate (log intensity, higher = more binding, comparable within an allelic series)	11.1 upbm affinity estimate (log intensity, higher = more binding, comparable within an allelic series)	9.63 upbm affinity estimate (log intensity, higher = more binding, comparable within an allelic series)	10.6 upbm affinity estimate (log intensity, higher = more binding, comparable within an allelic series)	10.9 upbm affinity estimate (log intensity, higher = more binding, comparable within an allelic series)	10.2 upbm affinity estimate (log intensity, higher = more binding, comparable within an allelic series)	11.1 upbm affinity estimate (log intensity, higher = more binding, comparable within an allelic series)	11.1 upbm affinity estimate (log intensity, higher = more binding, comparable within an allelic series)	11.1 upbm affinity estimate (log intensity, higher = more binding, comparable within an allelic series)	10.9 upbm affinity estimate (log intensity, higher = more binding, comparable within an allelic series)	10.9 upbm affinity estimate (log intensity, higher = more binding, comparable within an allelic series)	10.8 upbm affinity estimate (log intensity, higher = more binding, comparable within an allelic series)
ATGGTATC	11 upbm affinity estimate (log intensity, higher = more binding, comparable within an allelic series)	10.3 upbm affinity estimate (log intensity, higher = more binding, comparable within an allelic series)	11 upbm affinity estimate (log intensity, higher = more binding, comparable within an allelic series)	9.62 upbm affinity estimate (log intensity, higher = more binding, comparable within an allelic series)	10.6 upbm affinity estimate (log intensity, higher = more binding, comparable within an allelic series)	10.7 upbm affinity estimate (log intensity, higher = more binding, comparable within an allelic series)	10.4 upbm affinity estimate (log intensity, higher = more binding, comparable within an allelic series)	11.1 upbm affinity estimate (log intensity, higher = more binding, comparable within an allelic series)	11.2 upbm affinity estimate (log intensity, higher = more binding, comparable within an allelic series)	10.9 upbm affinity estimate (log intensity, higher = more binding, comparable within an allelic series)	10.8 upbm affinity estimate (log intensity, higher = more binding, comparable within an allelic series)	10.9 upbm affinity estimate (log intensity, higher = more binding, comparable within an allelic series)	10.8 upbm affinity estimate (log intensity, higher = more binding, comparable within an allelic series)
CAGTATCA	11.2 upbm affinity estimate (log intensity, higher = more binding, comparable within an allelic series)	10.2 upbm affinity estimate (log intensity, higher = more binding, comparable within an allelic series)	11.1 upbm affinity estimate (log intensity, higher = more binding, comparable within an allelic series)	9.69 upbm affinity estimate (log intensity, higher = more binding, comparable within an allelic series)	10.5 upbm affinity estimate (log intensity, higher = more binding, comparable within an allelic series)	10.7 upbm affinity estimate (log intensity, higher = more binding, comparable within an allelic series)	10.3 upbm affinity estimate (log intensity, higher = more binding, comparable within an allelic series)	11.2 upbm affinity estimate (log intensity, higher = more binding, comparable within an allelic series)	11 upbm affinity estimate (log intensity, higher = more binding, comparable within an allelic series)	11.1 upbm affinity estimate (log intensity, higher = more binding, comparable within an allelic series)	10.9 upbm affinity estimate (log intensity, higher = more binding, comparable within an allelic series)	10.9 upbm affinity estimate (log intensity, higher = more binding, comparable within an allelic series)	10.9 upbm affinity estimate (log intensity, higher = more binding, comparable within an allelic series)
GGCGACCC	8.98 upbm affinity estimate (log intensity, higher = more binding, comparable within an allelic series)	8.85 upbm affinity estimate (log intensity, higher = more binding, comparable within an allelic series)	9.03 upbm affinity estimate (log intensity, higher = more binding, comparable within an allelic series)	8.9 upbm affinity estimate (log intensity, higher = more binding, comparable within an allelic series)	8.99 upbm affinity estimate (log intensity, higher = more binding, comparable within an allelic series)	9.09 upbm affinity estimate (log intensity, higher = more binding, comparable within an allelic series)	8.97 upbm affinity estimate (log intensity, higher = more binding, comparable within an allelic series)	9.01 upbm affinity estimate (log intensity, higher = more binding, comparable within an allelic series)	9.15 upbm affinity estimate (log intensity, higher = more binding, comparable within an allelic series)	9.04 upbm affinity estimate (log intensity, higher = more binding, comparable within an allelic series)	8.91 upbm affinity estimate (log intensity, higher = more binding, comparable within an allelic series)	9.01 upbm affinity estimate (log intensity, higher = more binding, comparable within an allelic series)	9.02 upbm affinity estimate (log intensity, higher = more binding, comparable within an allelic series)
CAGCTGGC	8.7 upbm affinity estimate (log intensity, higher = more binding, comparable within an allelic series)	8.78 upbm affinity estimate (log intensity, higher = more binding, comparable within an allelic series)	8.72 upbm affinity estimate (log intensity, higher = more binding, comparable within an allelic series)	8.91 upbm affinity estimate (log intensity, higher = more binding, comparable within an allelic series)	8.72 upbm affinity estimate (log intensity, higher = more binding, comparable within an allelic series)	8.61 upbm affinity estimate (log intensity, higher = more binding, comparable within an allelic series)	8.88 upbm affinity estimate (log intensity, higher = more binding, comparable within an allelic series)	8.8 upbm affinity estimate (log intensity, higher = more binding, comparable within an allelic series)	8.91 upbm affinity estimate (log intensity, higher = more binding, comparable within an allelic series)	8.79 upbm affinity estimate (log intensity, higher = more binding, comparable within an allelic series)	8.84 upbm affinity estimate (log intensity, higher = more binding, comparable within an allelic series)	8.73 upbm affinity estimate (log intensity, higher = more binding, comparable within an allelic series)	8.69 upbm affinity estimate (log intensity, higher = more binding, comparable within an allelic series)
